# Test results reported in PubChem BioAssay AID1347417 (National Center for Advancing Translational Sciences (NCATS), 2020).
# The whole screen tested about 120,000 compounds, of which about 5,300 (4.4%) were called active. A call without a number means that no potency is given here. Not shown: some 22% with an inconclusive outcome. The full list was thinned out, with actives kept by preference. A number with no mark means an inactive call. Calls follow the shape of the dose curve; as a rule, active = well fitted inhibition curve with a large enough effect; inconclusive = small, poorly fitted or top-dose-only effect; inactive = no such curve, though single readings can be large or run the other way.
# Assay: qHTS Primary assay for Inhibitors of Plasmodium falciparum Dd2 growth in vitro; also: nearly all actives have a fitted effect of over 65% in size
# Conditions: P. falciparum Dd2 growth, SYBR Green, 72 h; series mostly up to 28.9 µM
# Excerpt: Malaria, a parasitic disease spread to humans through the bite of a Plasmodium infected Anopheles mosquito, continues to be a global health burden affecting millions of people, with an estimated 228 million cases and 405,000 deaths in 2018. Concerns about safety and limitations of current antimalarial treatments strongly emphasize the need to develop new therapeutic options. The scarce number of chemotypes and validated drug targets with efficacy against the liver stage, have hindered development of new antimalarials. To address this, a chemoprophylactic drug discovery effort was conducted through a combined phenotypic high-throughput asexual blood stage and liver stage screen, providing a robust foundation to identify liver-stage active lead chemotypes. Compounds were initially screened against Plasmodium falciparum Dd2 strain parasites using a in vitro SYBRGreen-1 based 72 hr proliferation assay to identify novel chemotypes to advance to liver stage assays. NIH/NCATS Early Translation Branch Assay Submitter (PI): Anton Simeonov Ph.D.
# Malaria-vivax Assay Protocol: PROTOCOL TABLE (as described by Inglese et al., 2007) SEQUENCE No. (e.g., 1, 2, 3, etc.); […] (e.g., Cells, Incubation, Reagent, etc.); VALUE; DESCRIPTION SEQUENCE, Parameter, Description 1; Reagent; 3 uL complete malaria growth medium, 1536 TC treated Black clear bottom plate 2; Controls; 23 nL positive control artesunate (300 nM final) to column 1; Neutral control DMSO to columns 2-4 3; Compound; 23 nL of compounds in dose response concentration (29 uM to 0.5 nM final) 4; Reagent; 5 uL malaria infected red blood cells (2.5% hematocrit final, 0.3% parasitemia 5; Time; 72 hours at 37C (5% O2, 5% CO2, 90% N2; 95% Rh) 6; Reagent; 2 uL lysis buffer/SYBRGreen-1, 25 sec shake immediately following dispense 7; Time; ~16 hours at 37C (5% O2, 5% CO2, 90% N2; 95% Rh) 8; Detector; EnVision (PerkinElmer) bottom read at 485/14nm excitation and 535/25 nm emission NOTES (numbers refer to sequence above): 1; Complete Malaria Growth Media: 1X RPMI-1640 w/L-glutamine, 5.5g/L Albumax II, 367 uM Hypoxanthine, 25 mM HEPES, 0.25% Sodium Bicarbonate, 35 uM Gentamicin sulfate 2; Controls were added using the Kalypsis Pintool (Wako USA) equipped with 1536 pinhead 3; Compounds were added in a 7-point, titration with a high final concentration of 29 uM by Pintool from seven inter-plate titrations of library plates and two DMSO control plates at the beginning and end (see Yasgar et al., 2008). 4; Red blood cells infected with Plasmodium falciparum Dd2 parasites were used. 6; Lysis buffer: 20 mM Tris-HCl, 10 mM EDTA, 0.16% Saponin, 1.6% Triton-X, 10X SYBR Green. REFERENCE: Inglese J, Shamu CE, Guy RK. 2007. Reporting data from high-throughput screening of small-molecule libraries. Nat Chem Biol. doi:10.1038/nchembio0807-438 Yasgar A, Shinn P, Jadhav A, Auld D, Michael S, Zheng W, Austin CP, Inglese J, Simeonov A. 2008. Compound Management for Quantitative High-Throughput Screening. J Lab Autom 13:79-89. doi:10.1016/j.jala.2007.12.004
# Potency is read from the fitted curve at half-maximal effect.
Compound,Potency,"activity, negative = inhibition"
CCCCNC(=O)C1CCCN(c2nnc(C)c3c(C)n(-c4ccc(Cl)cc4)nc23)C1 (configuration not stated),inactive,–
COC(=O)C1=C(C)N=C2SC=C(CC(=O)NCc3ccccc3F)N2C1c1ccccc1Cl (configuration not stated),11.2 µM (active),–
Cc1noc(C)c1C(=O)N1CCCC(CCc2ccc(F)cc2F)C1 (configuration not stated),inactive,–
CCC(C)NC(=O)Cc1csc2nc(C)c(-c3cc(C)n(-c4ccc(C(C)C)cc4)n3)c(=O)n12 (configuration not stated),inactive,–
COc1ccc(S(=O)(=O)c2c(Nc3cccc(Cl)c3)sc(C(=O)c3ccccc3)c2N)cc1,8.91 µM (active),–
COc1ccc(C(=O)Nc2cccc(-c3nnc4n3CCCC4)c2)cc1,10 µM (active),–
CCOC(=O)c1c(NC(=O)c2cc(-c3ccc(Cl)cc3)on2)sc2c1CCCC2,inactive,–
Cc1nn(Cc2ccccc2)c(C)c1[C@@H]1C=C[C@@H](NC(=O)NC2CCCCC2)C1,inactive,–
COc1ccccc1-n1cc(C(=O)N2CCc3c(Cl)cccc3C2)cn1,inactive,–
Cc1oc(-c2cccs2)nc1CN1CCOC(Cc2ccccc2)C1 (configuration not stated),inactive,–
CCc1ccc(C(=O)N2CCC(c3n[nH]c(=O)n3Cc3ccc(OC)cc3)CC2)cc1,inactive,–
O=C(c1ccc(Cl)cc1)N1CCn2c(nn(-c3ccncc3)c2=O)C1,inactive,–
COc1cc(-c2ccnc3nc(C4CC4)nn23)cc(OC)c1OC,inactive,–
COc1ccc(S(=O)(=O)N2CCN(c3ccc(F)cc3)CC2)cc1-c1noc(C)n1,inactive,–
O=C(c1ccsc1)N1CCCn2cc(-c3ccc4c(c3)OCO4)nc21,inactive,–
Cc1nnc2n1CCC(NC(=O)c1cc(CN3CCOCC3)on1)CC2 (configuration not stated),inactive,–
Cc1nn(Cc2ccccc2)c(C)c1[C@@H]1C=C[C@@H](NC(=O)NC(C)C)C1,inactive,–
Cc1ccc(S(=O)(=O)N2CCCC(CCC(=O)NC3CCCCC3)C2)cc1 (configuration not stated),12.6 µM (active),–
CN1CCCN(C(=O)c2ccccc2OC(F)(F)F)c2ccccc21,inactive,–
CCOc1ccc(C(=O)N2CCCC(c3noc(COC)n3)C2)cc1 (configuration not stated),inactive,–
Cc1nn(-c2ccccc2)c(C)c1[C@@H]1C=C[C@@H](NC(=O)c2ccc3c(c2)OCO3)C1,inactive,–
COC(=O)C1=C(C)N=C2SC=C(CC(=O)NCc3ccco3)N2C1c1cccc(F)c1 (configuration not stated),inactive,–
COc1cccc(CC(=O)N2CCN(c3cc(-c4cccs4)[nH]n3)CC2)c1,inactive,–
CC(C)CN=C1S[C@H]2[C@H]([C@@H](O)[C@H](O)C[C@@H]2C(N)=O)N1Cc1ccc(F)cc1,inactive,–
CC[C@H]1CN(C(=O)Nc2ccccc2)CC[C@H]1CC(=O)Nc1ccccc1,inactive,–

Compound,Potency,"activity, negative = inhibition"
CN1CCc2c([nH]c3ccccc23)C12CCN(C(=O)c1nccc3ccccc13)CC2,inactive,–
COc1cccc(OCc2nnc(C(=O)N3CCC[C@@H]3c3cccc(F)c3)n2-c2ccccc2)c1,inactive,–
Clc1ccc(CN2CCC3(CC2)CC(c2ccccc2)=NO3)cc1,inactive,–
Cc1cc(C(=O)N2CCCCCCn3c(nnc3-c3ccc(F)cc3)CC2)nn1C,inactive,–
CC(C)N1C[C@H](O)C[C@H]1c1nnc2n1CCN(C(=O)CCCc1ccccc1)C2,inactive,–
COC[C@@H]1CN(C(=O)COc2cccc(C)c2)C[C@H]1c1nc(C)no1,inactive,–
Cc1cccc(N2CCN(C(=O)c3cc4n(n3)CC(c3ccc(Cl)cc3)OC4)CC2)c1 (configuration not stated),inactive,–
Fc1ccc(-c2nc(Nc3cccc(Cl)c3)nc3c2COc2ccccc2-3)cc1,11.2 µM (active),–
CCc1ccc(CNC(=O)C2CCN(c3nnc(C)c4c(C)n(-c5ccc(C)cc5)nc34)CC2)cc1,10 µM (active),–
COc1ccc(-c2cc(N3CCC(NC(=O)c4ccc5c(c4)OCO5)CC3)n[nH]2)cc1,inactive,–
COCCn1nnnc1C1CC2(CCOCC2)C(=O)N1Cc1ccc(SC)cc1 (configuration not stated),inactive,–
CCc1nc2c(c(-c3ccc(Cl)cc3)n1)CN(CCC(C)C)CC2,7.94 µM (active),–
CCc1ccc(NC(=O)N2CCCC(Cn3cnc4cccnc43)C2)cc1 (configuration not stated),inactive,–
CCn1c(=O)c2cc(C(=O)NCCc3ccc(Cl)cc3)sc2c2ccccc21,inactive,–
CCc1nc2c(c(-c3ccc(Cl)cc3)n1)CCN([S+](=O)([O-])c1cccs1)CC2,12.6 µM (active),–
COCCNC(=O)c1ccc2c(c1)N=C(C)c1cc(C)ccc1S2,inactive,–
COc1ccc(-c2cc(N3CCC(NC(=O)c4ccoc4)CC3)n[nH]2)cc1,0.794 µM (active),–
CCOC(=O)c1c(C)oc2nc(C)nc(N(CC(C)C)CC(C)C)c12,10 µM (active),–
O=C(CC1=C2CCCCC2NC1=O)Nc1ccccc1F (configuration not stated),inactive,–
COc1ccc(-c2nc(CN3CCOC(CN)C3)c(C)o2)c2ccccc12 (configuration not stated),12.6 µM (active),–
O=C(CN1C(=O)COc2ccc(C(=O)COc3ccc(Cl)cc3F)cc21)NCCc1ccccc1,inactive,–
CC(C)N1CC[C@@H]2[C@H]1C(=O)NC[C@H](CCC(=O)NCc1ccccc1)N2C,inactive,–
Oc1ccccc1CNC1(Cc2cc(CN3CCOCC3)on2)COC1,–,14% [at 44.1 µM]
O=C(CC1CC1)N1C[C@H]2OC(=O)N(CCc3cccc(Cl)c3)[C@H]2C1,inactive,–
O=C(c1ccc(C(F)(F)F)cc1)N1CCC([C@@H]2CNC[C@H]2CO)CC1,inactive,–

Compound,Potency,"activity, negative = inhibition"
COc1cccc(C(=O)N2CCC(N3C[C@H](O)C[C@H]3C(=O)N3CCC(N4CCCCC4)CC3)CC2)c1,inactive,–
COCc1nc(C2CCCN(C(=O)c3ccccn3)C2)no1 (configuration not stated),inactive,–
C=CCN(C)C[C@H]1CN2CC[C@H]1C[C@@H]2CNC(=O)Nc1cccc(SC)c1,inactive,–
CCOCCCNC(=O)N1C[C@@H](Oc2cccnc2)C[C@@H]1C(=O)N1CCOCC1,inactive,–
C=CCNC(=O)N1CC[C@H]2CC(=O)N(c3ccccc3)CC[C@H]2C1,inactive,–
Cc1ccc(CN2CCc3nc(C)nc(-c4ccc(O)cc4)c3C2)cc1,inactive,–
O=C(NCc1cnn(Cc2ccccc2)c1)c1ccc2oc(-c3cccc(F)c3)nc2c1,inactive,–
CC1=NOC2(CCN(Cc3c[nH]c4ccccc34)CC2)C1,inactive,–
Cc1ccc(C)c(N2CCN(C(=O)Cc3c(C(=O)O)c(C)cn3C)CC2)c1,inactive,–
Cc1cccc(NC(c2cccc(F)c2)c2ccc3ccc(C)nc3c2O)n1 (configuration not stated),6.31 µM (active),–
O=C1CCC(C(=O)NCc2ccc(-c3cnc4c(Oc5ccccc5)nccn34)cc2)N1 (configuration not stated),inactive,–
C[C@]1(O)CCN(C(=O)c2ccc(N3CC(=O)NC3=O)cc2)C[C@@H]1O,inactive,–
COCCN1C(=O)[C@H]2CN(Cc3ccsc3)C[C@H]2C1=O,inactive,–
COc1cccc(C(=O)N2CCCN(C(=O)C3CC3)c3ccccc32)c1OC,inactive,–
Cc1ccc(C(=O)N2CC[C@H](CO)[C@H](NC(=O)C3CC3)C2)cn1,inactive,–
Cc1ccc(-n2c(=O)c3cccnc3n2CC(=O)NCc2ccc(F)cc2)cc1C,inactive,–
CN(C)C[C@H]1C[C@@H](CO)CN(C(=O)CCc2ccncc2)C1,inactive,–
COc1cc(C(=O)N2CCC(Cc3nc(-c4ccccc4)no3)CC2)cc(OC)c1OC,inactive,–
CCOC(=O)C1CCN(C(=O)c2cccc3c2CCN3C(=O)Nc2ccccc2)CC1,11.2 µM (active),–
O=C(Cc1cccc(F)c1)NC1CCN(c2cc(C(F)(F)F)ncn2)CC1,inactive,–
COCCNC(=O)c1nc(-c2cc(Cl)cc(Cl)c2)c2ccccn12,inactive,–
Cc1oc(-c2cccc(Oc3ccccc3)c2)nc1CN1CCOC(CCN)C1 (configuration not stated),7.08 µM (active),–
CC(C)c1nc(-c2ccc(OC3CCN(C(=O)CCc4nc5ccccc5[nH]4)C3)cc2)no1 (configuration not stated),1.26 µM (active),–
O=C(O)c1ccnc(-c2ccnc(NCCN3CCCCC3CO)n2)c1 (configuration not stated),inactive,–
O=C(Cc1ccsc1)N1CCC(Oc2ccccc2)C1 (configuration not stated),inactive,–

Compound,Potency,"activity, negative = inhibition"
Cc1c[nH]c(CN2CCCC(CCc3ccc(F)cc3F)C2)c(C)c1=O (configuration not stated),10 µM (active),–
CC(C)C[C@@H]1N[C@H](C(=O)NC(C)C)Cc2c[nH]c3cccc1c23,inactive,–
CN(Cc1cccn1C)Cc1ccnn1C,inactive,–
COc1ccccc1Nc1cc(C(=O)NCCCN(C)C2CCCCC2)c2ccccc2n1,10 µM (active),–
CCn1ncc(C(=O)N2CC[C@@H]3CN(S(C)(=O)=O)[C@@H]3C2)c1C,inactive,–
Cn1cnc(S(=O)(=O)N2[C@H]3CC[C@@H]2c2cnc(-c4ccc(F)cc4)nc2C3)c1,inactive,–
COc1cccc(CN2CCc3c(cc(C(=O)NCCN4CCCCC4)n3C)C2)c1,3.98 µM (active),–
Cc1cc(Nc2cccc(C(F)(F)F)c2)nc2ccc(NC(=O)c3ccc(=O)[nH]c3)cc12,3.98 µM (active),–
CC(=O)N1Cc2ccccc2CC2(CCN(Cc3ccc(O)cc3)CC2)C1,inactive,–
Cc1nn(-c2ccccc2)c(C)c1CC(=O)NC1CCCc2c1[nH]c1ccccc21 (configuration not stated),inactive,–
C=CCNC(=O)CCc1c(CC)nn(-c2ccccc2)c1Oc1ccccc1OC,inactive,–
Cc1noc([C@@H]2CN(S(=O)(=O)c3ccc4c(c3)CCC4)C[C@H]2C(N)=O)n1,inactive,–
CC(C)c1ccc(NC(=O)c2cc(S(=O)(=O)N3CCc4ccccc4C3)ccc2F)cc1,inactive,–
Cc1ccc(C)c(C(=O)NC2CCN(c3cnn(CC4CC4)c(=O)c3)CC2)c1,inactive,–
O=C(Cc1cccc(Cl)c1)NCc1nnc2ccc(-c3ccccc3)nn12,inactive,–
CCN1C(=O)CCN(C(=O)c2cnn(C)c2)CC12CCOCC2,inactive,–
CCc1ccc(CNC(=O)c2cc3c(=O)n(CC)c4ccccc4c3s2)cc1,inactive,–
COc1cccc(NC(=O)Cn2c(=O)cc(C)c3c(C)nn(-c4cccc(F)c4)c32)c1,inactive,–
COc1ccc(CN2CCC3(COc4ccccc4C(=O)N3)C2)cc1 (configuration not stated),inactive,–
O=C(c1ccccn1)N1C[C@@H]2OCC(=O)N(CC3CC3)[C@@H]2C1,inactive,–
COc1ccc(-c2cc(-c3ccc(F)cc3)nc3c2COc2ccccc2-3)cc1,inactive,–
COC(=O)c1ccc(NC(=O)N2[C@H]3CC[C@@H]2c2cnc(-c4ccc(F)cc4)nc2C3)cc1,7.08 µM (active),–
